Experimental data as given in PubChem BioAssay AID2116 (The Scripps Research Institute Molecular Screening Center, 2009).
Activity calls are given as the source filed them. How the calls were made is not given here.

Tested on: HEK Patch Clamp Assay
Experiment: TRPML3 and TRPML2 channel agonists, cell-based, patch clamp, Fura-2 profiling panel (AID 2116)
Details: HEK293 cells expressing TRPML3-YFP; patch clamp current at -80 mV

Question: Which outcome does the source give for `O=S(=O)(Nc1ccccc1N1CCCCC1)c1ccc(Cl)s1` here?
Answer: inactive; no effect on six other TRP channels

Question: What about the current density of the same compound?
Answer: -0.004 nA/pF

Question: What does the source list for `Cc1ccc(N2CCN(S(=O)(=O)N3CCCCC3)CC2)c(C)c1`?
Answer: current density: -0.007 nA/pF; outcome: inactive; no effect on six other TRP channels

Question: How did the current density turn out when `O=S(=O)(Nc1ccccc1N1CCOCC1)c1ccc(Cl)s1` was run?
Answer: -0.005 nA/pF

Question: What about the outcome of the same compound?
Answer: inactive; no effect on six other TRP channels

Question: `O=S(=O)(NC1CCCCC1N1CCOCC1)c1ccc(Cl)cc1` (stereo not given) was tested. Which outcome did it give?
Answer: inactive; no effect on six other TRP channels

Question: What about the current density of the same compound?
Answer: -0.003 nA/pF

Question: How did the outcome turn out when `Cc1ccc(S(=O)(=O)Nc2ccccc2-c2ccccc2)cc1` was run?
Answer: inactive; no effect on six other TRP channels

Question: And the current density?
Answer: -0.003 nA/pF
